The values below come from PubChem BioAssay (NCI).

The assay deals with HL-60(TB) leukemia. The assay is described as follows: NCI-60 one-dose screen, 48 h (100 = growth as untreated, 0 = no growth, -100 = all killed). Conditions: 10 µM unless noted.

The structures appear in SMILES notation. This is part of a sample that, as a whole, favours compounds with a hit. Of some 83,000 tested, about 20% had one in any assay.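 48-hour exposure, single concentration, 96-well plates; percent growth endpoint where 0 means no net growth. Active: below 10.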 A number with no mark means an inactive call. Activity calls are given as the source filed them.

Take `COc1ccc(-c2c(N)n[nH]c2-c2cc(OC)c(OC)c(OC)c2)cc1`: the growth was 15.3%.

As to `CC(=O)n1c(-c2ccc(Cl)cc2)nc2c(c1=O)C(c1ccc(Cl)cc1)c1sc3c(Cl)cccc3c1O2` (stereo not drawn), the growth was -15.4% (active).

Take `COc1ccc(-c2nc(SCCC(C)C)nc(N/N=C\c3cccc([N+](=O)[O-])c3)c2C#N)cc1`: the growth was 97%.

For the compound `CC(C)C1=NOC(=O)C1=Cc1cn(-c2cccnc2)nc1-c1ccccc1`, the growth was -0.56% (active).

With `COc1cccc(-c2cn3c(ccc4ccccc43)n2)c1`, the growth was 6.28% (active).

On to `COc1ccc(OC)c(/C=C2\CCc3ccccc3C2=O)c1`, for which the growth is 16.9%.

With `NC1CCN(c2nc(Nc3cccc(C(F)(F)F)c3)c3c(=O)[nH]ccc3n2)CC1`, the growth is -61.2% (active).

With `CN(C)c1ccc2cc(-c3ccc(Cl)c(Cl)c3)c(N)nc2c1`, the growth is 10.5%.

In the case of `C=C1C(=O)OC2CC1C(OC(C)=O)C/C(C)=C/CC/C(C)=C\CCC2(C)O` (stereo not drawn), the growth was -51.9% (active).

Regarding `CCN(Cc1ccccc1)C1CCN(Cc2cc(Br)ccc2O)CC1`, the growth was 50.1%.

For `CC1(C)NCCC[C@]2(C)[C@H]3CC=C4[C@@H]5C[C@@](C)(CO)CC[C@]5(C)CC[C@@]4(C)[C@]3(C)CC[C@@H]12`, the growth is 66.3%.

On to `CCCN(CCC)c1ccc(/C=C/c2ccc3cc(OCC)ccc3n2)cc1`, for which the growth was 54.3%.

`Oc1c(CN2CCCC2)cc(CSCc2ccccc2)c2cccnc12`: the growth was -23.7% (active).

For the compound `Cc1nc2cc(O)c(O)cc2cc1Oc1ccc(NC(=O)Nc2ccc(Cl)c(Cl)c2)cc1`, the growth was 96.8%.

For the compound `O=c1[nH]c(-c2ccc(Cl)cc2)nc2sc3c(c12)CCCC3`, the growth was 90.7%.

As for `CCOC(=O)c1ccc2c(c1)ncn2-c1ccc(NC(=O)Nc2cccc(C)c2)cc1`, the growth is 78.3%.

For `CCCCCSc1ccc2nc(NC(=O)OCCC)sc2c1`, the growth is 5.41% (active).

In the case of `CNc1ccc2c(c1)c1ccccc1n2C`, the growth was 93.7%.

On to `C/C(=C\C(=O)c1ccc(Cl)cc1)c1ccc(Cl)cc1`, for which the growth is 92.5%.

Regarding `CN1CCN(c2ccc(NC3=C(Cl)C(=O)c4ncccc4C3=O)cc2C#N)CC1`, the growth was -26.3% (active).

Turning to `COc1ccccc1-c1ccc2c(N)c(C(=O)c3ccc4c(c3)OCO4)sc2n1`, the growth was 37%.

Turning to `C=CCSc1nnc(-c2ccc(C(C)(C)C)cc2)n1-c1cccc(C(F)(F)F)c1`, the growth was 5.96% (active).

For `Cc1cc2nc3c4ccccc4n(CCN(C)C)c3nc2cc1C`, the growth was 8.35% (active).

As for `CC(C)N=C(N)/N=C(\N)Nc1ccc2ccc3ccccc3c2c1`, the growth is -47.8% (active).

Regarding `C[C@]12CC[C@@H]3c4ccc(O)c([N+](=O)[O-])c4CC[C@H]3[C@@H]1CC[C@@H]2NS(=O)(=O)c1cccc(Br)c1`, the growth was -5.66% (active).

Regarding `Cc1nn(-c2ccccc2)c2nc(Cl)c(C=O)c(-c3ccccc3)c12`, the growth is 95.8%.

For the compound `COc1cc(-c2nc(-c3nc4ccccc4[nH]3)cc3c2[nH]c2ccccc23)cc(OC)c1OC`, the growth is 44.2%.

In the case of `CCN(CC)S(=O)(=O)c1ccc(NC(=O)CSc2nnc(C)n2-c2ccccc2)cc1`, the growth is 132%.

For `Cc1cscc(C)c1=S`, the growth was 111%.

On to `Cc1nc(-c2ccccc2)cc2c(O)c(C(=O)N/N=C/Cc3ccccc3)[nH]c(=O)c12`, for which the growth was 76.8%.

Turning to `CN(C)c1ccc(-c2ccc(-c3ccc(C(=N)N)cn3)o2)cc1`, the growth was -67.3% (active).

As to `C[C@]12CCc3c(ccc4cc(O)ccc34)[C@@H]1CC[C@H]2O`, the growth was 86.7%.

As to `FC(F)(F)c1nn[nH]n1`, the growth is 102%.
